Shown are actives, neighbours in structure and some others; about 2.2% of the full set was active somewhere.
Nrf2 ARE act: qHTS of Nrf2 Activators. AREc32 ARE-luciferase reporter (MCF7-derived line), luminescence, 24 h. Potency, µM (highest dose often 46.1 µM), without a hit: top-dose activation, actives largely listed as activators. 410,000 tested, 0.31% active; also: potency is read from the fitted curve at half-maximal effect; % of control where 0% means no effect; nearly all actives have a fitted effect of over 65% in size
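Luciferase luminescence (Steady-Glo, 30 min at room temperature) served as the read-out of ARE activation in AREc32 cells treated with compounds for 24 hr at 37 deg C.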
PI4K2A block: qHTS for small molecular inhibitors of PI4K2A | 420,000 tested, 0.13% active | activity change, negative = inhibition, % at 76.9 µM | purified PI4K2A, ADP-Glo luminescence, 1 h; active compounds read low | Phosphatidylinositol 4-kinase type 2-alpha (Homo sapiens), Q9BTU6; in the data active = activity change below about -50%; inconclusive = mostly about -30% to -49%;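 also: -100% = wells without enzyme as full effect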
Target sequence (Q9BTU6 whole entry, looked up): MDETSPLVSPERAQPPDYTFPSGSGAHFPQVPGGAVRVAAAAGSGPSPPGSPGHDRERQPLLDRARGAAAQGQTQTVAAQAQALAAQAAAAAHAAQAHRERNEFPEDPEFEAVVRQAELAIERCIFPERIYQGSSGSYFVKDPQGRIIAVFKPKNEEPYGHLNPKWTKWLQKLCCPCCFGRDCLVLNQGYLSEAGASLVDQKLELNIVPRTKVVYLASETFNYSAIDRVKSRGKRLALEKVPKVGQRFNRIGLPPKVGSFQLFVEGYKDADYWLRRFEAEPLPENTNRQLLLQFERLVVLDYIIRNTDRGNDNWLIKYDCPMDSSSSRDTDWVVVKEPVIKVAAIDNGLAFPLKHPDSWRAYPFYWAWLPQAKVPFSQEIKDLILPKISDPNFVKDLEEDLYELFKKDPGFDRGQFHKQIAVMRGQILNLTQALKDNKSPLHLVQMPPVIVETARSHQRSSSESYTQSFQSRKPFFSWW
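PI4K2A activity was measured by ADP-Glo luminescence: enzyme (4 ug/mL stock) and phosphatidylinositol (1.2 mM stock) in Tris pH 7.5/MgCl2/EGTA/Triton X-100 buffer were reacted with ATP (300 microM stock) for one hour at ambient temperature.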
GALK inh: qHTS Assay for Inhibitors of Human Galactokinase (GALK). P51570. Purified GALK, Kinase-Glo residual ATP luminescence. Potency, µM (titrated, usually from 57.5 µM), without a hit: at the top dose activity change, negative = inhibition, most hits filed as inhibitors. 270,000 tested, 0.007% active. AID 1868, 2009; also: potency is read from the fitted curve at half-maximal effect; % is scaled to controls: 0 for no effect and ±100 for the full control effect
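Luminescence from leftover ATP (Ultra-Glo luciferase/luciferin) served as read-out after a 1 h room-temperature reaction of 5 nM GALK with 35 uM ATP and 100 uM galactose.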
Nrf2 block: Nrf2 qHTS screen for inhibitors; Potency, µM (top dose mostly 46 µM), inactives show at the top dose activity change, negative = inhibition, actives largely listed as inhibitors; A549 ARE-Fluc reporter, luciferase luminescence, 18-24 h; 360,000 tested, 2.1% active; also: potency is read from the fitted curve at half-maximal effect; % is scaled to controls: 0 for no effect and ±100 for the full control effect; nearly all actives have a fitted effect of over 60% in size
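Quantitative HTS in A549 cells stably bearing an antioxidant response element-firefly luciferase construct. Inhibition of Nrf2-driven transcription was scored by luminescence after 18-24 h of compound exposure at 37 °C.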
A549 viability: Nrf2 qHTS screen for inhibitors: counterscreen for cytotoxicity. A549 ARE-Fluc cells, CellTiter-Fluor viability, 18-24 h. Potency, µM (doses to about 46 µM), without a hit: top-dose activity change, negative = cytotoxicity, usual class: inhibitors. 390,000 tested, 0.16% active. AID 504648, 2011; also: potency is read from the fitted curve at half-maximal effect; % is scaled to controls: 0 for no effect and ±100 for the full control effect
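A549 ARE-Fluc cells in 5% FBS OPTI-MEM, 5000 cells/well, rested 2 h then exposed to compounds in concentration-response for 18-24 h at 37 °C. Viability by CellTiter-Fluor fluorescence (Ex 405/Em 525) after 30 min; luciferase luminescence (BugLite, 15 min, RT) read afterwards.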
miR-21 act: qHTS Assay for Modulators of miRNAs and/orActivators of miR-21 | HeLa miR-21 FLuc reporter, luciferase, 48 h | Potency, µM (series often up to 38.3 µM), without a hit: top-dose activity change, positive = activation, most hits filed as activators | 340,000 tested, under 10 active | AID 2288, 2010;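 also: % of control where 0% means no effect; miR-21 action dims this reporter so a rising signal means less miR-21 action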
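Using DMEM plus 10% FBS, HeLa miR-21-FLuc cells are incubated with test compounds (final up to about 40uM) for 48 hours; firefly luciferase signal is then imaged following reagent-mediated lysis.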
An asterisk follows results filed as active; ? = inconclusive; . = not tested or not shown. Unless noted, calls follow the shape of the dose curve; as a rule, active = well fitted curve in the direction sought with a large enough effect; inconclusive = small, poorly fitted or top-dose-only effect, or another doubt; inactive = no such curve, though single readings can be large; an effect the other way counts as inactive or inconclusive.

SMILES | Nrf2 ARE act | PI4K2A block | GALK inh | Nrf2 block | A549 viability | miR-21 act
COc1ccc(C(=O)N2CCC(c3nc(-c4ccc(S(=O)(=O)N5CCCC5)cc4)no3)CC2)cc1 | -0.5% | 2.7 | . | 20.6µM* | ? | 25.3%
O=c1[nH]nc(SCCS(=O)(=O)c2ccc(F)cc2)n1-c1ccc2c(c1)OCCO2 | 12.6µM* | 7.5 | 2.2% | 13.8% | -12.0% | 21.3%
CCCC(C)C(=O)Nc1nc(C)c(-c2csc(Nc3ccccc3OC)n2)s1 (stereo unspecified) | 4.1% | 1.0 | -0.8% | -21.0% | -2.5% | 20.4%
Cc1[nH]cnc1C(=O)N/N=C/c1c(Cl)cccc1Cl | 0.0% | -68.9* | 20.2% | ? | -4.1% | -19.7%
O=S(=O)(c1ccc(Cl)s1)N1CCN(C/C=C/c2ccccc2)CC1 | 2.9% | 6.6 | 2.1% | 10.3µM* | -4.2% | -8.0%
O=S(Cc1ccc(Br)cc1)Cc1nnc(SCc2ccc(Cl)cc2)n1-c1ccccc1 (stereo unspecified) | 3.0% | 3.2 | -1.2% | 16.4µM* | ? | ?
CCN(CC)c1ccc(/C=N/NC(=O)c2cccc(S(=O)(=O)Nc3ccccc3OC)c2)c(O)c1 | -0.9% | 3.2 | 1.4% | 23.1µM* | -18.7% | 15.9%
CN(C)/C=C/C(=O)c1ccc(Cl)c([N+](=O)[O-])c1 | 12.6µM* | -3.2 | 0.3% | 2.7% | -10.5% | 0.7%
O=[S+]1([O-])N=C(Oc2cccnc2)c2ccccc21 | . | . | . | 11.4% | -2.1% | .
Cc1ccc(C(=O)NNC(=S)NC(=O)c2ccc(Cl)cc2Cl)cc1 | 0.4% | -2.8 | -1.4% | 20.6µM* | -19.8% | -14.7%
O=C1c2ccc3c4c(ccc(c24)C(=O)N1CCCCO)C(=O)N(CCCCO)C3=O | -2.3% | -7.8 | 4.4% | ? | 18.4µM* | ?
CC(C)(C)OC(=O)Nc1ncnc2c1C(c1ccccc1)c1c(ccc3ccccc13)O2 (stereo unspecified) | . | . | . | 3.9% | 0.4% | .
CCCOc1ccccc1C1CC(=O)Nc2cc3c(cc21)OCCO3 (stereo unspecified) | 4.1% | -1.1 | 1.0% | 20.6µM* | ? | 29.1%
CC1=NN(c2cccc(Cl)c2)C(=O)C1 | -0.5% | -59.8* | -0.5% | -13.5% | -5.4% | 1.2%
COc1ccccc1NS(=O)(=O)c1cccc(C(=O)N/N=C/c2c(C)nn(-c3ccccc3)c2N2CCCC2)c1 | 3.3% | 0.4 | 2.5% | 18.4µM* | -2.0% | 13.0%
O=C(NCc1ccc(C(=O)NC2CCCC2)cc1)c1cccc(Br)c1 | . | -3.5 | . | . | . | .
CC(C)OC(=O)c1c(-c2ccccc2)c(-c2ccccc2)nn(C)c1=O | 3.9% | 1.1 | . | 9.2µM* | -4.2% | 11.7µM*
Cc1ccc2nc(-c3ccc(NC(=O)CSc4nnc(-c5cccc(Cl)c5)n4Cc4ccco4)cc3)sc2c1 | . | -22.8 | . | . | . | .
CCC(C)C(=O)Nc1nc(C)c(-c2csc(Nc3cc(Cl)ccc3OC)n2)s1 (stereo unspecified) | -0.3% | -2.9 | 2.3% | 8.2µM* | -4.2% | 24.7%
COc1ccccc1N(/N=C1\Sc2ccccc2C1=O)C(C)=O | 14.1µM* | -1.7 | -3.6% | -1.1% | -4.9% | 0.4%
CC(C)CCNC(=O)c1c[nH]c2ccc(S(=O)(=O)Nc3cccc(C(F)(F)F)c3)cc2c1=O | 0.2% | 1.2 | . | . | 2.0% | -1.7%
Cc1ccc(C(=O)Nc2cccc(C(F)(F)F)c2)cc1Nc1cncnc1 | 0.0% | 0.4 | . | ? | 0.2% | -9.2%
CCn1c(SCC(=O)NC(C)C)nnc1-c1cccs1 | -1.4% | 2.6 | 1.4% | -9.3% | -8.3% | -2.7%
Cc1nc2cc(C(=O)N3CCN(C(=O)C(Cl)Cl)CC3)ccc2n1C1CCCC1 | . | 1.2 | . | . | . | .
N=c1c2c(ccn1CCc1ccccc1)Oc1ccc3ccccc3c1C2c1ccccc1 (stereo unspecified) | . | . | . | 3.66µM* | 3.66µM* | .
